Assay outcomes (PubChem BioAssay)
A selection: hits, their analogues and other compounds. The true share with any hit is near 9.3%.
Vaccinia Venus: qHTS for Stage-Specific Inhibitors of Vaccinia Orthopoxvirus: Venus Reporter Primary qHTS; Vaccinia virus Venus reporter expression, fluorescence; Potency, µM (titrated, usually from 36.5 µM), for the others: at the highest dose activity change, negative = inhibition, actives largely listed as inhibitors; hit rate 0.46% among 330,000; AID 720580, 2013; calls by dose curve; tested in A549 cells; note: potency is the fitted concentration of half-maximal effect; nearly all actives have a fitted effect of over 30% in size
VACV mCherry inh: qHTS for Stage-Specific Inhibitors of Vaccinia Orthopoxvirus: mCherry Reporter Primary qHTS | Vaccinia virus mCherry reporter infection, fluorescence | Potency, µM (series often up to 36.5 µM), inactives show top-dose activity change, negative = inhibition, hits mostly inhibitors | hit rate 0.63% among 310,000 | AID 720579, 2013; calls by dose curve; tested in A549 cells; note: potency is the fitted concentration of half-maximal effect; nearly all actives have a fitted effect of over 35% in size
FMDV inh: High Throughput Screening for Foot and Mouth Disease Virus Antivirals | FMDV antiviral cell-based qHTS | Potency, µM (series often up to 57.9 µM), without a hit: top-dose activity change, negative = inhibition, actives largely listed as inhibitors | hit rate 1.2% among 410,000 | AID 1159524, 2015; calls by dose curve; tested in HEK293T cells; note: read-out not given here; potency is the fitted concentration of half-maximal effect; nearly all actives have a fitted effect of over 45% in size
HCV inhibitor: qHTS Assay for Inhibitors of Hepatitis C Virus (HCV). Huh7.5.1 HCVcc-Cre infection, luciferase reporter, 44 h. Potency, µM (titrated, usually from 41.8 µM), for the others: top-dose activity change, negative = inhibition, most hits filed as inhibitors. AID 651820, 2012. hit rate 3.4% among 340,000; note: potency is the fitted concentration of half-maximal effect
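Infectious HCVcc-Cre (~0.5 moi) was added to cells just after compound, with cells seeded 4 h earlier at 1,000 per well. Luciferase activity after 44 h culture reported infection; substrate was incubated 15 min at room temperature before reading.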
Sm TGR block: qHTS Assay for the Inhibitors of Schistosoma Mansoni Peroxiredoxins. purified TGR, DTNB reduction, TNB absorbance 405 nm. Schistosoma mansoni thioredoxin glutathione reductase (TGR), Q962Y6. Potency, µM (doses to about 114 µM), for inactives: top-dose activity change, negative = inhibition, usual class: inhibitors. hit rate 3% among 360,000; note: potency is the fitted concentration of half-maximal effect; nearly all actives have a fitted effect of over 60% in size
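TGR 20 nM + NADPH 100 uM (dispensed conc.), cpd preinc 15 min RT; start with NADPH (500 uM addition) then DTNB (15 mM addition). Kinetic TNB absorbance, 405 nm filter. Four-parameter Hill fit across titration.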
HCMV inh: qHTS Assay for inhibitors of the human cytomegalovirus (HCMV); HFF cells, HCMV-luciferase reporter, 72 h; stronger effect = lower value; activity change, negative = inhibition, % at 57.5 µM; hit rate 4.5% among 410,000; in the data active = activity change below about -60%; inconclusive = no clear call, values can overlap the other calls; inactive = above about -39%
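Steps: HFFs plated, 16 h 37C; compounds added; HCMV-luciferase added to MOI 1 PFU/cell; 72 h 37C; OneGlo reagent, 5 min room temperature; luminescence read, normalized to controls.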
Starred values were filed as active, the others as inactive; [ ] = another dose, or the depositor's remark. Unless noted, calls come from the whole dose curve; as a rule, active = well fitted curve in the direction sought with a large enough effect; inconclusive = small, poorly fitted or top-dose-only effect, or another doubt; inactive = no such curve, though single readings can be large; an effect the other way counts as inactive or inconclusive. % is set by controls: 0 for no effect and ±100 for the full control effect.

Screening CC(c1ccccc1)N(CCC(c1ccccc1)C1CCOC(C)(C)C1)C(=O)c1ccco1 (centres undefined) returned Vaccinia Venus -9%, VACV mCherry inh -13%, FMDV inh inconclusive, HCV inhibitor 4%, Sm TGR block -5% and HCMV inh -101*.
Screening Cc1ccc(NC(=O)COC(=O)c2ccccc2F)cc1S(=O)(=O)N1CCCCC1 returned Vaccinia Venus -13%, VACV mCherry inh -18%, FMDV inh -13%, HCV inhibitor -1%, Sm TGR block 1% and HCMV inh -26.
`COc1cc(C(=O)NC(=S)Nc2ccc(Cl)c(C(=O)O)c2)cc(OC)c1OC` gave Vaccinia Venus -1%, VACV mCherry inh -4%, FMDV inh 2%, HCV inhibitor 5%, Sm TGR block 40µM* and HCMV inh 19.
Screening CCCCC1=CC2=C(c3ccco3)C(=O)C(C)(OC(=O)c3ccc(OC)cc3)C(=O)C2=CN1CCCCO (centres undefined) returned Vaccinia Venus -12%, VACV mCherry inh -18%, FMDV inh -16%, HCV inhibitor -31%, Sm TGR block inconclusive and HCMV inh -3.
`COc1ccc(-n2nnnc2S(=O)(=O)CC(=O)N2CCCCC2)cc1` gave Vaccinia Venus inconclusive, VACV mCherry inh 13µM*, FMDV inh 20µM*, HCV inhibitor inconclusive and Sm TGR block 10µM*.
Cc1cc2[nH]c3ccccc3c2c(C)n1 was read as Vaccinia Venus -29%, VACV mCherry inh -2%, FMDV inh -27%, HCV inhibitor inconclusive, Sm TGR block -2% and HCMV inh -98*.
O=C(c1ccc(OC2CCN(CCc3ccccc3)CC2)cc1)N1CCCC1 was read as Vaccinia Venus -14%, VACV mCherry inh inactive, FMDV inh 16%, Sm TGR block -3% and HCMV inh -63*.
For C[C@H]1O[C@@H](O[C@H]2[C@@H](O)C[C@@H](O[C@H]3[C@@H](O)C[C@H](O[C@H]4CC[C@@]5(C)[C@H](CC[C@@H]6[C@@H]5CC[C@]5(C)[C@@H](C7=CC(=O)OC7)CC[C@]65O)C4)O[C@@H]3C)O[C@@H]2C)C[C@H](O)[C@@H]1O the results were Vaccinia Venus 0.025µM* and VACV mCherry inh 13µM*.
For O=C(N/N=C/c1cccs1)c1cncc(Br)c1 the results were Vaccinia Venus -4%, VACV mCherry inh -12%, FMDV inh 28%, HCV inhibitor 6%, Sm TGR block 0% and HCMV inh -28.
`COc1ccc(Nc2c3c(nc4ccccc24)CCC3)cc1Cl` gave Vaccinia Venus inconclusive, VACV mCherry inh inconclusive, FMDV inh inconclusive, Sm TGR block 14% and HCMV inh -19.
For O=C(Nc1ccc(S(=O)(=O)Nc2ccc(F)cc2)cc1)c1ccc(CN2CCOCC2)cc1 the results were Vaccinia Venus -35%, VACV mCherry inh -15%, FMDV inh inconclusive, HCV inhibitor 1µM*, Sm TGR block 12% and HCMV inh -65*.
Screening NC(=S)Nc1cccc(-c2n[nH]c(=S)o2)c1 returned Vaccinia Venus -2%, VACV mCherry inh -15%, FMDV inh -8%, HCV inhibitor 14%, Sm TGR block 6% and HCMV inh inconclusive.
Screening COc1ccc(CCNC(=O)CSc2nccc(=O)[nH]2)cc1OC returned Vaccinia Venus -9%, VACV mCherry inh -2%, FMDV inh -16%, HCV inhibitor 14%, Sm TGR block 1%[57.1 µM] and HCMV inh 4.
Screening Oc1ccccc1-c1n[nH]c(-c2ccccc2O)n1 returned Vaccinia Venus 4µM*, VACV mCherry inh 2.8µM*, FMDV inh -3%, HCV inhibitor inconclusive and HCMV inh -96*.
CN(C)CCCN(C(=O)c1ccco1)c1nc2ccc(Br)cc2s1 was read as Vaccinia Venus -7%, VACV mCherry inh -2%, FMDV inh -3%, HCV inhibitor inconclusive, Sm TGR block 7% and HCMV inh 0.
For CC12CCC(O)CC1CCC1C2CCC2(C)C(C3=CC(=O)OC3)CCC12O (centres undefined) the results were Vaccinia Venus 0.89µM*, VACV mCherry inh inconclusive, FMDV inh inconclusive, HCV inhibitor 5µM* and HCMV inh -99*.
NS(=O)(=O)c1ccc(NC(=S)NC(=O)/C=C/c2ccco2)cc1 was read as Vaccinia Venus -5%, VACV mCherry inh -14%, FMDV inh -5%, HCV inhibitor 2%, Sm TGR block 40µM* and HCMV inh -9.
Screening O=C(CN1C(=O)CCC1=O)Nc1nc(-c2ccccn2)cs1 returned Vaccinia Venus -19%, VACV mCherry inh 0%, FMDV inh -5%, HCV inhibitor inconclusive, Sm TGR block -10% and HCMV inh -62*.
Screening O=C(C1CCCO1)N1CCN(Cc2c(O)ccc3ccccc23)CC1 (centres undefined) returned Vaccinia Venus -6%, VACV mCherry inh -17%, FMDV inh 3%, HCV inhibitor 6%, Sm TGR block 0.5µM* and HCMV inh 42.
`COC(=O)CSc1nc2c(c(-c3ccc(C)o3)c1C#N)CCCC2` gave FMDV inh -28%, HCV inhibitor 5.6µM*, Sm TGR block 58% and HCMV inh -7.
`CCCS(=O)(=O)NC(=O)C1(C)CCN(C(=O)c2cc(C)n(C(C)(C)C)n2)C1` (centres undefined) gave Vaccinia Venus -8%, VACV mCherry inh 5%, FMDV inh -12% and HCMV inh 36.
For COc1ccc(-c2csc3ncnc(N4CCN(c5ccccc5Cl)CC4)c23)cc1 the results were Vaccinia Venus -20%, VACV mCherry inh -22%, FMDV inh inconclusive, HCV inhibitor inconclusive, Sm TGR block 8% and HCMV inh -40.
`COC(=O)N/N=C\c1cc(Br)ccc1OCc1ccccc1` gave Vaccinia Venus -11%, VACV mCherry inh -20%, FMDV inh -27%, HCV inhibitor 10µM*, Sm TGR block 0% and HCMV inh -12.
CC(=O)N1CCc2cc(N=NC3=C(O)CCCC3=O)ccc21 was read as Vaccinia Venus -2%, VACV mCherry inh -12%, FMDV inh 5%, HCV inhibitor -1%, Sm TGR block inconclusive and HCMV inh 12.
For O=C(COC(=O)CCSc1ccccc1Cl)Nc1ccc(F)cc1F the results were Vaccinia Venus -14%, VACV mCherry inh -18%, FMDV inh -14%, HCV inhibitor 13%, Sm TGR block 8% and HCMV inh -36.
COc1cc([N+](=O)[O-])ccc1NC(=O)Nc1ccc(C(=O)N2CCCC2)cc1 was read as Vaccinia Venus -7%, VACV mCherry inh inactive, FMDV inh 3%, HCV inhibitor -9%, Sm TGR block inconclusive and HCMV inh inconclusive.
For CCn1c(C)[n+](CCOCC[n+]2c(C)n(CC)c3cc(Cl)c(Cl)cc32)c2cc(Cl)c(Cl)cc21 the results were Vaccinia Venus -8%, VACV mCherry inh -16%, HCV inhibitor 21%, Sm TGR block -6% and HCMV inh -15.
